Compounds without any hit were thinned out: in the full panel of roughly 79,000, 15% have a hit. Activity calls are given as the source filed them. Rule as the data show it: active = growth inhibition above about 70%; inactive = the rest.
Key:
[1] = NCI Yeast Anticancer Drug Screen. Data for the rad52 strain (AID 147);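 also: 0% = growth of vehicle-treated control cultures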; conditions: S. cerevisiae rad52 mutant growth inhibition, active compounds read high
Procedure, shortened: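 The repair-mutant yeast strain was incubated with compounds, then growth was read and inhibition derived relative to vehicle.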

[2] = NCI Yeast Anticancer Drug Screen. Data for the wt1 strain (AID 149);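 also: 0% = growth of vehicle-treated wt1 cultures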; conditions: S. cerevisiae wt1 strain (SPY 50644) growth inhibition, active compounds read high
Procedure, shortened: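 Measured: growth of wt1 yeast under compound versus vehicle treatment, reported as inhibition.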

[3] = NCI Yeast Anticancer Drug Screen. Data for the rad50EPP+ strain (AID 151);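 also: 0% = growth of vehicle-treated control cultures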; conditions: S. cerevisiae rad50 mutant strain, active compounds read high
Procedure, shortened: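 Vehicle-normalised growth inhibition; rad50EPP+ yeast strain, altered in DNA damage repair, compound-treated.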

[4] = NCI Yeast Anticancer Drug Screen. Data for the rad50 strain (AID 155);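 also: 0% = growth of vehicle-only cultures of the same strain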; conditions: S. cerevisiae rad50 strain growth inhibition, active compounds read high
Procedure, shortened: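 Growth of the mutant yeast was measured after compound exposure and referenced to vehicle-treated cultures.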

[5] = NCI Yeast Anticancer Drug Screen. Data for the mec2-1 strain (AID 157); conditions: S. cerevisiae mec2-1 strain, active compounds read high
Procedure, shortened: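 Mutant yeast (mec2-1) grown with compound; growth inhibition relative to vehicle control reported.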

[6] = NCI Yeast Anticancer Drug Screen. Data for the rad14 strain (AID 159);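 also: 0% = growth of vehicle-treated control cultures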; conditions: S. cerevisiae rad14 strain growth inhibition, active compounds read high
Procedure, shortened: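 Here, inhibition of yeast growth was measured after compound exposure, using a strain with a genetic defect in DNA damage repair and vehicle-treated cultures as the reference.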

[7] = NCI Yeast Anticancer Drug Screen. Data for the sgs1 mgt1 strain (AID 161);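 also: 0% = growth of cultures given vehicle only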; conditions: S. cerevisiae sgs1 mgt1 strain, active compounds read high
Procedure, shortened: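 This yeast growth screen uses a strain with defined DNA-repair lesions; compound-treated growth is compared with vehicle-treated growth.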

[8] = NCI Yeast Anticancer Drug Screen. Data for the CLN2oe strain (AID 163);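 also: 0% = growth of vehicle-only control cultures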; conditions: S. cerevisiae CLN2oe strain, active compounds read high
Procedure, shortened: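 Compounds are applied to yeast harbouring a defined cell-cycle control change; reduced growth compared with vehicle-treated controls gives the value.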

[9] = NCI Yeast Anticancer Drug Screen. Data for the cln2 rad14 strain (AID 165);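 also: 0% = growth equal to vehicle treated cultures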; conditions: S. cerevisiae cln2 rad14 strain, active compounds read high
Procedure, shortened: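 Readout is yeast growth inhibition versus vehicle-treated controls, using a strain with cln2 and rad14 alterations exposed to compound.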

[10] = NCI Yeast Anticancer Drug Screen. Data for the bub3 strain (AID 167); conditions: S. cerevisiae bub3 mutant strain, active compounds read high
Procedure, shortened: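 Whole-cell yeast assay. The mutant strain was incubated with compounds, and growth inhibition was determined by comparison with vehicle-treated cells.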

[11] = NCI Yeast Anticancer Drug Screen. Data for the mlh1 strain (AID 171);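 also: 0% = growth of vehicle-treated control cultures of the same strain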; conditions: S. cerevisiae mlh1 strain growth inhibition, active compounds read high
Procedure, shortened: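 Measured: yeast growth. Reference: vehicle-treated controls. Organism: strain with a defined alteration affecting DNA damage repair or cell cycle control, treated with compound.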

[12] = NCI Yeast Anticancer Drug Screen. Data for the sgs1 strain (AID 173);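 also: 0% = growth of vehicle-only control cultures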; conditions: S. cerevisiae sgs1 mutant, active compounds read high
Procedure, shortened: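 Each compound was added to cultures of the altered yeast strain. Growth was recorded, and inhibition was derived by comparison with vehicle controls.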

[13] = NCI Yeast Anticancer Drug Screen. Data for the mlh1 rad18 strain (AID 175); conditions: S. cerevisiae mlh1 rad18 strain growth inhibition, active compounds read high
Procedure, shortened: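 Genetically defined yeast (DNA repair-deficient) exposed to compounds; growth inhibition determined relative to vehicle.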

[14] = NCI Yeast Anticancer Drug Screen. Data for the rad18 strain (AID 177); conditions: S. cerevisiae rad18 mutant growth inhibition, active compounds read high
Procedure, shortened: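 Vehicle-treated cultures served as the baseline for scoring compound-induced growth inhibition in DNA-repair-mutant yeast.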

[15] = at 5.0 µM (retest, dose inferred, filed as 0.5)
[16] = at 50.0 µM (retest, dose inferred, filed as 5.0)

Measured: growth inhibition

Cc1c2cc[n+](CCN3CCCCC3)cc2c(C)c2c1[nH]c1ccc(O)cc12
inactive: [1]; at 1.2 µM 19% | [1]; at 3.7 µM 44% | [2]; at 1.2 µM 2% | [2]; at 3.7 µM 2% | [2]; at 11.0 µM 5% | [2]; at 33.0 µM 6% | [2]; at 100.0 µM 29% | [3]; at 1.2 µM 4% | [3]; at 3.7 µM 16% | [3]; at 11.0 µM 62% | [4]; at 1.2 µM 17% | [4]; at 3.7 µM 47% | [4]; [15] 36% | [5]; at 1.2 µM -2% | [5]; at 3.7 µM 3% | [5]; [15] 25% | [5]; at 11.0 µM 5% | [5]; at 33.0 µM 15% | [5]; [16] 4% | [5]; at 50.0 µM 57.5% | [6]; at 1.2 µM 1% | [6]; at 3.7 µM 12% | [6]; at 11.0 µM 1% | [6]; at 33.0 µM 14% | [7]; [15] 2% | [7]; [16] 38% | [8]; at 1.2 µM -3% | [8]; at 3.7 µM -3% | [8]; at 11.0 µM -3% | [8]; at 33.0 µM 4% | [9]; [15] 5% | [9]; [16] 6% | [9]; at 50.0 µM 30.1% | [10]; at 1.2 µM -20% | [10]; at 3.7 µM 5% | [10]; [15] 16% | [10]; at 11.0 µM -4% | [10]; at 33.0 µM -5% | [10]; [16] 28% | [11]; at 1.2 µM -5% | [11]; at 3.7 µM -4% | [11]; at 11.0 µM 0% | [11]; at 33.0 µM 8% | [12]; at 1.2 µM -1% | [12]; at 3.7 µM -2% | [12]; at 11.0 µM 1% | [12]; at 33.0 µM 12% | [13]; [15] 3% | [13]; [16] 25% | [14]; at 1.2 µM -2% | [14]; at 3.7 µM -5% | [14]; at 11.0 µM -4% | [14]; at 33.0 µM -4% | [14]; at 100.0 µM 41%
active: [1]; at 11.0 µM 81% | [1]; at 33.0 µM 93% | [1]; at 100.0 µM 98% | [3]; at 33.0 µM 89% | [3]; at 100.0 µM 96% | [4]; at 11.0 µM 74% | [4]; at 33.0 µM 91% | [4]; [16] 97% | [4]; at 50.0 µM 97.8% | [4]; at 100.0 µM 98% | [5]; at 100.0 µM 98% | [6]; at 100.0 µM 93% | [7]; at 50.0 µM 89.2% | [8]; at 100.0 µM 72% | [10]; at 50.0 µM 90.5% | [10]; at 100.0 µM 97% | [11]; at 100.0 µM 97% | [12]; at 100.0 µM 94% | [13]; at 50.0 µM 81.8%

CCCCC(CC)C(=O)Oc1ccc(C(=O)c2ccccc2)c(O)c1 (stereo not drawn)
active: [1]; at 100.0 µM 98% | [2]; at 100.0 µM 98% | [3]; at 100.0 µM 88% | [4]; [16] 76% | [4]; at 50.0 µM 74.9% | [4]; at 100.0 µM 96% | [5]; [16] 79% | [5]; at 50.0 µM 75.2%
inactive: [1]; at 1.2 µM 4% | [1]; at 3.7 µM 3% | [1]; at 11.0 µM 6% | [1]; at 33.0 µM 61% | [2]; at 1.2 µM -13% | [2]; at 3.7 µM -17% | [2]; at 11.0 µM -15% | [2]; at 33.0 µM 37% | [3]; at 1.2 µM 8% | [3]; at 3.7 µM 13% | [3]; at 11.0 µM 20% | [3]; at 33.0 µM 54% | [4]; at 1.2 µM 7% | [4]; at 3.7 µM 4% | [4]; [15] 50% | [4]; at 11.0 µM 15% | [4]; at 33.0 µM 56% | [5]; at 1.2 µM 10% | [5]; at 3.7 µM 15% | [5]; [15] 53% | [5]; at 11.0 µM 19% | [5]; at 33.0 µM 61%

From PubChem BioAssay (NCI)
